According to the supplement of paper PMC4466236:
Whole data set: some 33,000 sequences, median “E-score (dimensionless, -0.5 to 0.5)” near -0.058, cut for the highest 2% near 0.35. What follows is part of a selection rich in the highest values, with near analogues and random picks from the rest.

Tested on: MvaT
Experiment: PBM 8-mer E-score (mean of HK and ME arrays) (E-score (dimensionless, -0.5 to 0.5)); higher = stronger relative binding preference
Protocol: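 Protein binding microarray: GST-tagged full-length MvaT (P. aeruginosa PAO1) bound to two universal double-stranded 60-mer arrays (ME and HK), each with a constant 25-mer primer and a variable 35-mer region covering all 8-mers. The 8-mer E-score (rank-based, range -0.5 to 0.5, >0.45 = specific binding) is the mean of the two arrays.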

Sequence | PBM 8-mer E-score
GATTATAA | 0.41
GTTGTTAA | 0.257
CGTTCCAA | 0.0493
AAACCATA | 0.251
GGATAATA | 0.403
AATAGTCG | 0.218
GTAATTAC | 0.393
ATATACAT | 0.365
GGATACGA | 0.0766
CCTGGGTC | -0.264
CATTACGA | 0.0396
CGTCCCCC | -0.209
CCTACAGC | -0.247
AAATGACT | 0.114
CAATAGTA | 0.264
AACAAAAA | 0.239
GAGCGTAC | -0.233
AACCACTG | -0.0219
GTAGTATA | 0.319
ATGATCAC | -0.0926
ATTTTATG | 0.234
AATTGAGC | 0.0577
ACAGTCTA | -0.0014
CCTGCGCC | -0.28
AACTTTCA | 0.351

Sequence | PBM 8-mer E-score
AGGAATGG | -0.0828
AGACGCGA | 0.0502
AGGGGGTG | -0.316
ATTTAAAC | 0.398
ATGCATAG | -0.0132
AATAAGGT | 0.224
GGTTAATA | 0.276
CACGGGGA | -0.0937
ATTATGTC | 0.305
GAATTAAA | 0.385
GTATACAC | 0.209
CATAGGAG | 0.0253
CCTATACA | 0.116
AAACTTAC | 0.306
AAATTAGA | 0.191
ATTAAAAT | 0.29
AAAGTTAG | 0.353
ACAAATTA | 0.35
ATATACAA | 0.406
CACTTTCA | 0.136
CATTATCC | 0.235
AATAAATC | 0.319
GAATAAGA | 0.201
AAATACAT | 0.33
AAGGACGT | -0.149

Sequence | PBM 8-mer E-score
ATTATCAC | 0.24
CATATATA | 0.451
TCATTAAA | 0.228
AGCATATC | -0.0071
AGCAAAAA | 0.0929
AGCAGACG | -0.169
TCCTCAGA | -0.142
ATTTTATA | 0.366
GATAGAAA | 0.105
CTAATGAA | 0.132
TGTTTAAA | 0.387
ATGTTATA | 0.442
CCCCACTA | -0.172
CGTTATAA | 0.39
TATATGAA | 0.382
ATGTTTAG | 0.212
GTTGCAAC | 0.157
AAATTTAA | 0.408
GACCCTAC | -0.272
CCTATATC | 0.0838
CTATTACA | 0.267
AAGAATAC | 0.118
GGGCTGAA | -0.257
CTGATATA | 0.358
CATTGTGG | -0.0595

Sequence | PBM 8-mer E-score
GTTTTTCA | 0.0388
ATTAACTA | 0.339
CAACCCGA | -0.0421
TACTATCA | 0.276
ACGTATTG | 0.183
ACTTAAAT | 0.331
GAAAATTA | 0.304
AGAAATAA | 0.37
CAATATGC | 0.0377
AACATAAC | 0.245
AGTATAAC | 0.36
TAACATAA | 0.303
TCGAATCA | -0.0287
TCATATAA | 0.379
AAAAGTCA | 0.0201
AGCGTTCC | -0.129
GAGGCCCA | -0.232
GGACGTTA | -0.103
CCTGCACG | -0.224
GGGATATA | 0.218
ACCCAAAC | 0.192
AGAACTTA | 0.256
TAGAAAAA | 0.0922
ATATATGC | 0.424
AGATATTA | 0.412

Sequence | PBM 8-mer E-score
GAGCCGAC | -0.262
TGTTTTAA | 0.302
AATTAGAT | 0.284
GAACTAAA | 0.338
GAATACTA | 0.212
TAGTTAGA | 0.178
AATTATAA | 0.468
ATGTTGGA | 0.125
CTATAAAA | 0.171
AATAAAGC | 0.292
AGCTATAT | 0.328
AGTGTTTC | 0.161
ACACAACG | -0.0104
TCAAACGA | 0.0344
AATCGTGG | -0.0233
GAGGGTGC | -0.16
CGACCCAA | -0.0201
GCTAATCA | 0.0157
GATATTGA | 0.228
GCAGGCGC | -0.28
ATAACTCG | 0.255
ATATATTC | 0.454
AGAAATAC | 0.157
CATACTAG | 0.203
GTTTCACA | -0.00657

Sequence | PBM 8-mer E-score
TGACTGCA | -0.107
AACTACCA | 0.17
AGATATAT | 0.46
ATCGAATC | -0.0636
CAGTTTAA | 0.26
AGTAAATC | 0.0898
GACCACCC | -0.296
AATATATC | 0.445
AAGTAGAC | 0.0778
GATTCTGA | -0.00658
AGTATATG | 0.351
AATATACA | 0.413
ACTAATAG | 0.199
GAGAGGCC | -0.32
CAACTTTA | 0.297
CCTTCAAA | -0.128
AATCTTGT | 0.0955
CCGAGACA | -0.0391
ATAAAAAG | 0.348
AGTATAGA | 0.0904
TACTCCAA | 0.097
CACGTGCA | -0.0519
TATTAACA | 0.437
AATTATCC | 0.296
ACCTGCAC | -0.11

Sequence | PBM 8-mer E-score
ATTAATTA | 0.461
ACTCCTGA | -0.0172
AGTATAGG | 0.0335
ATTATGTG | 0.261
TATTTAAA | 0.433
ATTTATCA | 0.301
AACATATC | 0.286
TATTACAA | 0.351
GTTATTTA | 0.395
TATTGTAA | 0.379
GTATATGA | 0.245
AGTATATC | 0.259
ATTAATGG | 0.262
CGTAATCA | 0.0215
CGTTATTA | 0.364
AACTTAAG | 0.333
ACAATTTG | 0.187
CGTTGTAC | -0.0465
AACTTACA | 0.33
GAATATCC | 0.0901
AATAAGTA | 0.387
AAATATCA | 0.304
ACTGTAAA | 0.266
CGCAGTCC | -0.172
AAAGCTGG | -0.0254

Sequence | PBM 8-mer E-score
AGCCTATA | 0.179
CCATGTAA | 0.171
TATAAAGA | 0.327
AATTAAAG | 0.355
ATTAACAC | 0.328
TCGTATAA | 0.148
TATAAGGA | 0.348
CTATAACC | 0.155
GTTAAGTA | 0.203
ACTTGCAG | 0.0173
GCGAATAC | 0.0443
TAGTTATA | 0.402
TGTATACA | 0.351
CCGGCGCA | -0.0431
AAATTAGT | 0.281
ACGGATAT | 0.113
ACAACAAG | 0.138
GTATACGA | 0.184
CTTATAGA | 0.0191
AATTTATA | 0.46
CTAATTGA | 0.11
CAGTATTA | 0.289
CATAATAG | 0.318
AACTGGTC | -0.0685
AATATCTC | 0.253

Sequence | PBM 8-mer E-score
TAATTTAA | 0.457
AACATTAG | 0.234
ACATTAAT | 0.382
AGTATTAT | 0.42
CGAATAAG | 0.122
CCGGGAGG | -0.293
ACTATATG | 0.306
CAATATGA | 0.244
CGTTAACA | 0.114
GTAAGTTA | 0.396
AAAATAAA | 0.409
CATTAGAA | -0.0258
AGTATTTG | 0.308
CCTAACCG | -0.115
ATAGTAAT | 0.353
TCCTAACA | 0.0526
AATTTTTG | 0.194
ACTATAAT | 0.436
AAGTTAAT | 0.385
TCTAGGCA | -0.16
CCCGCGTA | -0.177
AGGTATGA | 0.12
ACACATTA | 0.355
ACTTATTC | 0.229
CCTATTTA | 0.212

Sequence | PBM 8-mer E-score
CGGAGAGA | -0.145
GATTGTTA | 0.204
CAGTTCAA | 0.0238
GATATACC | 0.178
CTATTGTA | 0.34
CGATATAC | 0.219
ACTGGATA | 0.12
TACGCACA | 0.0888
CCATATTC | 0.161
CTCTCATA | 0.00755
AGCTGGGG | -0.186
ACAGGAAC | -0.0162
GAGGAATC | -0.0683
ATCATTAA | 0.259
GTCGAGAA | -0.0478
ATATATGG | 0.42
AAGGAATG | 0.0374
GTTTATCA | 0.19
AATAAATG | 0.33
CTCTATTC | -0.0516
ATTAAATA | 0.421
TACCTCAA | 0.05
GGGCCACC | -0.382
GAGTATAA | 0.273
TTTATAAA | 0.411

Sequence | PBM 8-mer E-score
AAGTTATG | 0.349
AAAAAATT | 0.153
ATTATGTA | 0.377
AGGGGAGA | -0.145
CAATATTC | 0.226
AAATTTAT | 0.384
ATATATTG | 0.446
ATTTGGAA | 0.0956
AGGGGCGA | -0.155
GTTTAAAA | 0.293
ACATACAT | 0.275
GACACACA | 0.101
AAAAGAGA | 0.103
TAAACAGA | 0.188
AATTATGA | 0.317
ATATACGC | 0.291
GGACCCCA | -0.231
TCAATTAA | 0.237
ACTTGGTA | -0.109
ATTTAACA | 0.376
CACATAAG | 0.122
GAGAGTAC | -0.0129
GAATCGCC | -0.206
CAATCCAA | -0.0468
GATTATAC | 0.223

Sequence | PBM 8-mer E-score
AATCAATT | 0.246
AGTATATA | 0.446
AGGGCCCG | -0.227
AAAGCATA | 0.0331
CGTTGGCC | -0.25
ATAGTTAA | 0.339
GTAACTTA | 0.37
GCCATCGC | -0.219
CTTGCCCA | -0.191
CTCGCCTA | 0.0159
ACTTTTTC | 0.0911
CTCCACTC | -0.232
AGTACCGC | -0.108
ATCGCCAT | 0.016
AGGCCGAG | -0.0711
AGATAGAT | 0.152
AAATATTG | 0.306
CAGTAGCA | 0.0532
ACAGGTTG | -0.21
ATTATTTG | 0.351
TCATACAA | 0.0994
GAATAACA | 0.2
ACTTATAC | 0.326
GCCTACGA | -0.271
ATTTAGAA | 0.321

Sequence | PBM 8-mer E-score
AATAAGTG | 0.254
AAACATAG | 0.216
CCTACGAG | -0.148
AAATAGGA | -0.0215
ATATTAAG | 0.446
AAGTTACT | 0.339
GCACCGCC | -0.175
CTTTAGAC | 0.0841
ATAACATA | 0.359
ACGGCAGA | -0.166
AAATTACG | 0.256
AGCTGGCC | -0.255
CAAGCGTG | -0.266
ATAATTTA | 0.416
CACGCCAG | -0.233
GCAAACAA | 0.0823
GGTTTAAA | 0.31
GGTATATA | 0.355
GACGTACA | 0.034
CACTAATA | 0.323
AACCTCCC | -0.253
AGGGACCC | -0.282
ACATAATG | 0.302
CCTTAATA | 0.298
CTAAGTTA | 0.352

Sequence | PBM 8-mer E-score
ATATTAGA | 0.407
AGGACGTA | -0.138
ATGACATG | -0.0134
AATTAATA | 0.449
AAAAGTTA | 0.371
GTGTATAA | 0.202
AGTATAAT | 0.336
ATCATTAC | 0.235
AAGTCGAT | -0.0445
TACGATCA | 0.0229
AAGATTAT | 0.286
AATATTCC | 0.375
ATTATAAT | 0.468
AATACACA | 0.151
AGTAATGG | 0.124
AGAATAAC | 0.232
CTTTGACC | -0.131
AATTTATC | 0.276
AGTTATGC | 0.246
CTTTGAAA | 0.141
GCCTTGGA | -0.206
CCTATATA | 0.35
ACGCGTCG | -0.0515
